Hits are enriched below; roughly 4.8% of the tested compounds scored in any of these assays.
ssDAF12 agonist – activates DAF-12 receptor from parasite S. stercoralis | HEK293 ssDAF-12/GRIP1 lit1-tk-luc reporter, luminescence; % of 3 µM dafachronic acid response | activation, % at 6.8 µM | actives 1% (n = 370,000) | AID 652126;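 active = activation above the mean over all tested compounds plus 3 SD, cut at about 0.9% in these data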;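 note: 0% = DMSO-only wells and 100% = 3 µM delta7-dafachronic acid wells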
DAX1 inh-1 – NR0B1 (DAX1) inhibition | inhibition, % at 6.75 µM | HEK293 Gal4-DAX1 luciferase reporter, luminescence | AID 504766 | actives 0.99% (n = 340,000) | P51843;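 active = inhibition above the mean over all tested compounds plus 3 SD, cut at about 4.2% in these data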;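 note: 0% = DAX1-transfected cells with DMSO and 100% = empty-vector control cells with DMSO; inhibition shows as a rise in luminescence from relieved DAX1 repression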
Target sequence (P51843 207-470 limits assumed): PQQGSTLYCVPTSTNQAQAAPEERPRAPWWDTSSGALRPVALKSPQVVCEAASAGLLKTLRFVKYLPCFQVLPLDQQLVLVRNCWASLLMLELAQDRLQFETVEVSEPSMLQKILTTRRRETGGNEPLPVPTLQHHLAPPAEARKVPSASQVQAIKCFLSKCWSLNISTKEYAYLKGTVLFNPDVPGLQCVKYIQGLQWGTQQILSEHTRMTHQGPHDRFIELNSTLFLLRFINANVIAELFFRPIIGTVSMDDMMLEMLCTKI
hcDAF-12 act – activators of H. contortus DAF-12 nuclear receptor; HEK293 hcDAF-12 lit1-tk-luc reporter, luminescence; 0% DMSO, 100% Δ7-dafachronic acid; activation, % at 6.8 µM; actives 1.4% (n = 370,000);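 active = activation above the mean of all tested compounds plus 3 SD, cut at about 5.5% in these data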;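 note: 100% = response to 3 µM Δ7-dafachronic acid high control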
SMARCA2 act – increases SMARCA2 function in MMTV reporter cells; MG213 cells, MMTV-luciferase reporter, dexamethasone, overnight; activation, % at 9.1 µM; actives 1% (n = 370,000); AID 652017; in the data active = activation above about 7.8%;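 note: 0% = vehicle wells and 100% = reference activator wells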
DAX1 inh-2 – blocks DAX1 repression of SF-1 activated StAR promoter; inhibition, % at 6.8 µM; actives 1.1% (n = 370,000); HEK293T StAR-luciferase reporter, SF-1/DAX-1 repression relief; AID 652010;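 active = inhibition above the mean over all tested compounds plus 3 SD, cut at about 3.6% in these data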;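 note: 0% = DAX-1 cells with DMSO and 100% = cells lacking DAX-1 with DMSO; higher inhibition means more luminescence from relief of DAX-1 repression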
hgDAF-12 ag – hgDAF-12 agonism, primary luciferase screen | HEK293 GAL4-hgDAF12 UAS-luciferase reporter, agonist luminescence; normalized to butyrate control | activation, % at 6.8 µM | actives 1.8% (n = 370,000);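 active = activation above a cutoff set at the mean of all screened compounds plus 3 SD, cut at about 10% in these data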;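 note: 0% = DMSO wells and 100% = sodium butyrate wells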
Active calls of the source: *; . = no result shown.

SMILES	ssDAF12 agonist	DAX1 inh-1	hcDAF-12 act	SMARCA2 act	DAX1 inh-2	hgDAF-12 ag
COc1ccccc1N1CCN(/N=C/C(Cl)=C/c2ccccc2)CC1	0	5.0*	2	6	1	8
COc1cccc(C(=O)Nc2cccc(C(C)=O)c2)c1	-1	2	0	0	2	7
C(=C/c1nccc2c1[nH]c1ccccc12)/c1ccc2c(c1)OCO2	-1	-1	2	0	1	13*
O=C(NCCc1ccccc1)c1cccs1	1	1	3	2	3	11*
COc1ccc(-c2csc3ncn(-c4ccccc4OC)c(=O)c23)cc1OC	0	0	0	-3	-1	-2
O=S(=O)(c1ccc(Cl)nc1)N1CCN(Cc2ccc3c(c2)OCO3)CC1	-1	2	-2	0	0	11*
Cc1ccc(C(=O)O)cc1NC(=O)C1CCCN1S(=O)(=O)c1cccc2nsnc12 (centres undefined)	1.6*	0	0	-1	0	0
CN(C)c1ccc(/C=N/NC(=O)CN2CCCCC2)cc1Br	1.3*	1	-2	-2	1	-1
Cc1cccc(NC(=O)c2c([N+](=O)[O-])c(C(C)(C)C)nn2C)c1	-1	1	-1	-2	-1	-2
Cc1ccc(N=C(NOC(=O)c2ccccc2)c2nonc2N)c(C)c1	-1	1	1	1	0	0
Cc1nnc(NC(=O)CSc2ccc(-c3ccco3)nn2)s1	-2	1	2	4	-1	0
O=[N+]([O-])c1ccc(NN=CCCc2ccccc2)nc1	0	1	1	7	1	13*
O=C(NCCOc1ccccc1F)c1cc(F)c(F)cc1Cl	1.2*	1	5	6	3.7*	13*
O=C(CSc1ccccn1)N/N=C/c1c[nH]c2ccccc12	-1	-1	5.8*	2	0	1
CC(=O)Oc1ccc([C@@H]2COc3c(ccc4c3C=CC(C)(C)O4)C2)c(OC(C)=O)c1	-1	4.4*	2	0	1	5
COc1cc2c(cc1[N+](=O)[O-])n(C(C)C)c(=O)n2C(C)C	-1	5.5*	-2	4	0	-4
O=C(Nc1cccc(NC(=O)c2ccco2)c1)c1ccc2c(c1)OCCO2	-2	-1	-1	4	0	5
Cc1cc2ncc(-c3ccc(Cl)cc3)c(N)n2n1	0	1	0	3	4.0*	8
Cc1cc(=O)[nH]c2ccc(S(=O)(=O)Nc3ccccc3)cc12	0	4.2*	1	5	0	0
CC(Sc1nnc(C2CC2)n1-c1ccccc1)C(=O)N1CCCC1 (centres undefined)	-1	1	0	-2	0	13*
CNS(=O)(=O)c1ccc(CNC[C@H]2O[C@@H](n3ccc(N)nc3=O)[C@H](O)[C@@H]2O)cc1	-1	4.6*	-1	-1	-1	-1
C=C(C)C1(O)OC(=O)C=C1OC (centres undefined)	0	4	6.5*	5	2	0
CCCCn1nc2cc(C(=O)NCCc3cccs3)ccc2c1OCC	-2	0	-1	3	0	1
CNC(=O)COc1ccc(C=O)cc1OC	0	0	2	0	0	-1
O=C(NCCc1csc(-c2ccccc2)n1)c1c(F)cccc1F	-1	-1	-1	-2	0	2
SMILES	ssDAF12 agonist	DAX1 inh-1	hcDAF-12 act	SMARCA2 act	DAX1 inh-2	hgDAF-12 ag
Cc1cccc(C(=O)Nc2ccc(N3CCN(S(C)(=O)=O)CC3)cc2)c1	0	0	0	5	1	11*
CN(C)C=Nc1ccc([N+](=O)[O-])c2ccccc12	-1	2	0	-7	2	0
O=C(CC12CC3CC(CC(Br)(C3)C1)C2)OCCN1CCCCC1	-2	0	0	0	0	1
O=c1c2ccccc2cnn1Cc1n[nH]c(=S)n1-c1ccc(Cl)cc1	-1	1	-1	2	0	0
COc1cc(NC(=O)c2cc(C)no2)c(OC)cc1Cl	-1	1	2	0	0	1
Cc1c(NS(=O)(=O)c2cc(C(=O)N(C)Cc3ccccc3)ccc2Cl)c(=O)n(-c2ccccc2)n1C	-1	-1	-1	-6	0	-4
Cc1ccc(-c2csc(NC(=O)COC(=O)c3cccc(S(=O)(=O)N4CCOCC4)c3)n2)cc1	-1	.	1	2	3.6*	7
COc1ccc(CNC(=O)[C@@H](NC(=O)C2CCN(C(=O)[C@@H](N)CCSC)CC2)C(C)C)cc1	-1	5.9*	-1	1	0	-3
Cc1cccc(N2CCN(C(=O)c3ccccc3NC(=O)C3CC=CCC3C(=O)O)CC2)c1 (centres undefined)	-1	4.4*	1	-1	0	0
CN(C)c1nc(=NCc2ccco2)ss1	.	-2	.	.	.	.
COc1ccc(OCC(=O)N2CCCC2=O)c([N+](=O)[O-])c1	-1	0	-1	3	-1	-2
CC(C)C[C@H]1COc2cc(N(C)CCO)ccc2S(=O)(=O)N1	-1	.	-1	-2	0	-2
COc1ccc(N2CCN(c3cnc4ccccc4n3)CC2)cc1	0	0	0	2	1	11*
CCOC(=O)c1sc2nc(N3CCOCC3)c3c(c2c1N)CC(C(C)C)OC3 (centres undefined)	-1	1	0	7	0	-2
Cc1nc(NC(=O)c2ccncc2)sc1C(=O)N(C)C	0	0	-2	-1	0	-1
CCOc1ccc(C(=O)NCC(=O)OCc2nnc(-c3ccccc3)o2)cc1OCC	-1	1	0	-2	4.2*	-2
Cc1ccc2c(c1)N(C(=O)CCC(=O)N1CCC(C(N)=O)CC1)CCO2	1.3*	0	1	-3	1	1
CC(NCCc1ccc(S(N)(=O)=O)cc1)C(=O)NCCc1ccc(F)cc1 (centres undefined)	-1	5.1*	-1	-1	0	-1
c1ccc2sc(NC3=NCN(C4CCCCCC4)CN3)nc2c1	1.5*	-1	3	1	0	1
O=C(O)C[C@]1(C(=O)Nc2ccc(F)cc2)CC(/C=C/c2ccccc2)=NO1	-1	0	0	-2	0	2
COc1ccc2c(c1OC)C(CC(C)=O)N1CCc3cc4c(cc3C1C2=O)OCO4 (centres undefined)	0	.	0	3	0	-2

Screens as filed in PubChem.
